PubChem BioAssay (NCATS)
Results filed as inconclusive are left out. A call without a number means that no potency is given here. Unmarked numbers belong to inactive results. Calls of active or inactive are those of the source. Calls follow the shape of the dose curve; as a rule, active = well fitted curve in the direction sought with a large enough effect; inconclusive = small, poorly fitted or top-dose-only effect, or another doubt; inactive = no such curve, though single readings can be large; an effect the other way counts as inactive or inconclusive.

How the values were obtained:
[1] = qHTS of pediatric cancer cell lines to identify multiple opportunities for drug repurposing: Primary screen for LAN-5 cells (AID 1347100); also: potency is read from the fitted curve at half-maximal effect
Method in brief: (§1)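 Cells (500-1,000/well) rested 5 h, then received compounds for 48 h; metabolically active cells were measured by CellTiter-Glo luminescence. Final concentrations spanned up to 46 µM (MIPE, 11-point) or 0.59 nM-46 µM (NPC, 8-point) in primary screens, 11-point in follow-ups.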

[2] = qHTS of pediatric cancer cell lines to identify multiple opportunities for drug repurposing: Primary screen for BT-12 cells (AID 1347101); also: nearly all actives have a fitted effect of over 25% in size; also: potency is read from the fitted curve at half-maximal effect
Method in brief: as §1

[3] = qHTS of pediatric cancer cell lines to identify multiple opportunities for drug repurposing: Primary screen for Rh18 cells (AID 1347102); also: nearly all actives have a fitted effect of over 65% in size; also: potency is read from the fitted curve at half-maximal effect
Method in brief: as §1

[4] = qHTS of pediatric cancer cell lines to identify multiple opportunities for drug repurposing: Primary screen for OHS-50 cells (AID 1347103); also: nearly all actives have a fitted effect of over 40% in size; also: potency is read from the fitted curve at half-maximal effect
Method in brief: as §1

[5] = qHTS of pediatric cancer cell lines to identify multiple opportunities for drug repurposing: Primary screen for RD cells (AID 1347104); also: nearly all actives have a fitted effect of over 55% in size; also: potency is read from the fitted curve at half-maximal effect
Method in brief: (§2)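 Cells seeded at 500-1,000 cells/well in growth media, rested 5 hours at 37 degrees C, 5% CO2, then dosed; MIPE compounds at 11-point (from 0.78 nM) and NPC at 8-point (from 0.59 nM) final concentrations. Viability by CellTiter-Glo luminescence after 48 hours.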

[6] = qHTS of pediatric cancer cell lines to identify multiple opportunities for drug repurposing: Primary screen for MG 63 (6-TG R) cells (AID 1347105); also: nearly all actives have a fitted effect of over 50% in size; also: potency is read from the fitted curve at half-maximal effect
Method in brief: as §2

[7] = qHTS of pediatric cancer cell lines to identify multiple opportunities for drug repurposing: Primary screen for Rh30 cells (AID 1347107); also: series mostly up to about 46 µM; nearly all actives have a fitted effect of over 75% in size
Method in brief: as §1

[8] = qHTS of pediatric cancer cell lines to identify multiple opportunities for drug repurposing: Primary screen for Rh41 cells (AID 1347108); also: nearly all actives have a fitted effect of over 70% in size; also: potency is read from the fitted curve at half-maximal effect;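 as to activity change, negative = cytotoxic: series mostly up to about 46 µM; luminescence drop marks cytotoxic hits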
Method in brief: as §2

[9] = qHTS of pediatric cancer cell lines to identify multiple opportunities for drug repurposing: Primary screen for control Hh wild type fibroblast cells (AID 1347106);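 also: series mostly up to about 46 µM; a drop in luminescence marks cytotoxicity and a rise apparent proliferation; nearly all actives have a fitted effect of over 55% in size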
Method in brief: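 Cells (500-1,000/well) in growth media were settled 5 h at 37 degrees C, then given compounds for 48 h. Viability was read as CellTiter-Glo luminescence. Primary runs used MIPE at 11 points (0.78 nM-46 µM) and NPC at 8 points (0.59 nM-46 µM); follow-ups used 11 points.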

[10] = qHTS of pediatric cancer cell lines to identify multiple opportunities for drug repurposing: Confirmatory screen for NB1643 cells (AID 1347109); also: nearly all actives have a fitted effect of over 45% in size
Method in brief: as §1

O=c1cc[nH]c(=O)[nH]1
Potency [1]: inactive
Potency [2]: inactive
Potency [3]: inactive
Potency [4]: inactive
Potency [5]: inactive
Potency [6]: inactive
outcome [7]: inactive
Potency [8]: inactive

O=S(=O)(O)NC1CCCCC1
Potency [1]: inactive
Potency [2]: inactive
Potency [3]: inactive
Potency [4]: inactive
Potency [5]: inactive
outcome [9]: inactive
outcome [7]: inactive
Potency [8]: inactive

O=c1[nH]c(=O)c2[nH]c(=O)[nH]c2[nH]1
activity change, negative = cytotoxic [1]: 19.2% [at 9.22 µM]
activity change, negative = cytotoxic [2]: 3.54% [at 11.5 µM]
activity change, negative = cytotoxic [3]: 4.04% [at 9.22 µM]
activity change, negative = cytotoxic [4]: -8.33% [at 11.5 µM]
activity change, negative = cytotoxic [5]: 1.57% [at 9.22 µM]
activity change, negative = cytotoxic [6]: -26.1% [at 9.22 µM]
activity change, negative = cytotoxic [7]: 2.78% [at 9.22 µM]
activity change, negative = cytotoxic [8]: -6.34% [at 9.22 µM]

CC(C)(C)NCC(O)COc1ccc(NC(=O)NC2CCCCC2)cc1 (stereo not given)
Potency [1]: inactive
Potency [2]: inactive
Potency [3]: inactive
Potency [4]: inactive
Potency [5]: inactive
Potency [6]: inactive
outcome [7]: inactive
Potency [8]: inactive

NC(=O)c1ncn([C@@H]2O[C@H](CO)[C@@H](O)[C@H]2O)c1N
Potency [1]: inactive
Potency [2]: inactive
Potency [3]: inactive
Potency [4]: inactive
Potency [5]: inactive
Potency [6]: inactive
outcome [7]: inactive
Potency [8]: inactive

Cc1cccc(Nc2cc(Cl)nc(SCC(=O)O)n2)c1C
Potency [1]: inactive
Potency [2]: inactive
Potency [3]: inactive
Potency [4]: inactive
Potency [5]: inactive
Potency [6]: inactive
outcome [7]: inactive
Potency [8]: inactive

Nc1cc(=O)[nH]c(N)n1
Potency [1]: inactive
Potency [2]: inactive
Potency [3]: inactive
Potency [4]: inactive
Potency [5]: inactive
Potency [6]: inactive
outcome [7]: inactive
Potency [8]: inactive

CCCCCCCCCCCCOS(=O)(=O)O
Potency [1]: inactive
Potency [2]: inactive
Potency [3]: inactive
Potency [4]: inactive
Potency [5]: inactive
Potency [6]: inactive
outcome [7]: inactive
Potency [8]: inactive

Nc1ccc(S(=O)(=O)NC(=O)c2ccccc2)cc1
Potency [1]: inactive
Potency [2]: inactive
Potency [3]: inactive
Potency [4]: inactive
Potency [5]: inactive
outcome [9]: inactive
outcome [7]: inactive
Potency [8]: inactive

O=c1[nH]cnc2c1ncn2[C@@H]1O[C@H](CO)[C@@H](O)[C@H]1O
Potency [1]: inactive
Potency [2]: inactive
Potency [3]: inactive
Potency [4]: inactive
Potency [5]: inactive
Potency [6]: inactive
outcome [7]: inactive
Potency [8]: inactive

CCN(CC)C(C)CN1c2ccccc2Sc2ccccc21 (stereo not given)
Potency [1]: inactive
Potency [2]: inactive
Potency [3]: inactive
Potency [4]: inactive
Potency [5]: inactive
Potency [6]: inactive
outcome [7]: inactive
Potency [8]: inactive

N[C@H](C(=O)O)c1ccc(O)cc1
Potency [1]: inactive
Potency [2]: inactive
Potency [3]: inactive
Potency [4]: inactive
Potency [5]: inactive
Potency [6]: inactive
outcome [7]: inactive
Potency [8]: inactive

Cc1cccc(C)c1NC(=O)CN(CC(=O)O)CC(=O)O
Potency [1]: inactive
Potency [2]: inactive
Potency [3]: inactive
Potency [4]: inactive
Potency [5]: inactive
outcome [9]: inactive
outcome [7]: inactive
Potency [8]: inactive

C[C@@H]1C[C@H]2[C@@H]3C[C@H](F)C4=CC(=O)C=C[C@]4(C)[C@@]3(F)[C@@H](O)C[C@]2(C)[C@@]1(O)C(=O)CO
Potency [1]: inactive
Potency [2]: inactive
Potency [3]: inactive
Potency [4]: inactive
Potency [5]: inactive
Potency [6]: inactive
outcome [7]: inactive
Potency [8]: inactive
Potency [10]: inactive

COc1ccc2[nH]c(S(=O)Cc3ncc(C)c(OC)c3C)nc2n1 (stereo not given)
Potency [1]: inactive
Potency [2]: inactive
Potency [3]: inactive
Potency [4]: inactive
Potency [5]: inactive
Potency [6]: inactive
outcome [7]: inactive
Potency [8]: inactive

NCCNCCNCCNCCN
activity change, negative = cytotoxic [1]: -15.5% [at 9.22 µM]
activity change, negative = cytotoxic [2]: 0.69% [at 11.5 µM]
activity change, negative = cytotoxic [3]: -4.13% [at 9.22 µM]
activity change, negative = cytotoxic [4]: -3.79% [at 11.5 µM]
activity change, negative = cytotoxic [5]: -3.51% [at 9.22 µM]
activity change, negative = cytotoxic [9]: -0.844% [at 9.22 µM]
activity change, negative = cytotoxic [7]: 7.05% [at 9.22 µM]
activity change, negative = cytotoxic [8]: 10.3% [at 9.22 µM]

N[C@@H](CSCCCO)C(=O)O
Potency [1]: inactive
Potency [2]: inactive
Potency [3]: inactive
Potency [4]: inactive
Potency [5]: inactive
Potency [6]: inactive
outcome [7]: inactive
Potency [8]: inactive

CC[C@H]1CN2CCc3cc(OC)c(OC)cc3[C@@H]2C[C@@H]1C[C@H]1NCCc2cc(OC)c(OC)cc21
Potency [1]: 335 nM (active)
Potency [2]: 347 nM (active)
Potency [3]: 2110 nM (active)
Potency [4]: 347 nM (active)
Potency [5]: 335 nM (active)
Potency [6]: 2110 nM (active)
outcome [7]: inactive
Potency [8]: 3760 nM (active)
